# Sm TGR block – inhibitors of Schistosoma mansoni thioredoxin glutathione reductase | Q962Y6 | purified TGR, DTNB reduction, TNB absorbance 405 nm | Potency, µM (doses to about 114 µM), most hits filed as inhibitors | 3% of 360,000 active | AID 485364; note: nearly all actives have a fitted effect of over 60% in size
#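 Kinetic colorimetric format: TGR-catalysed, NADPH-driven DTNB reduction monitored via TNB absorbance. Enzyme dispensed at 20 nM; compound exposure 15 min at room temperature before reaction start.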
# FMDV antiviral – antivirals against foot and mouth disease virus; Potency, µM (doses to about 57.9 µM), actives largely listed as inhibitors; AID 1159524; FMDV antiviral cell-based qHTS; 1.2% of 410,000 active; calls by dose curve; tested in HEK293T cells; note: read-out not given here; nearly all actives have a fitted effect of over 45% in size
# MARV entry inh – blocks Marburg virus binding to or entry into cells; 1.8% of 300,000 active; Potency, µM (doses to about 37.8 µM), hits mostly inhibitors; AID 540276; Marburg virus pseudotyped entry inhibition, cell reporter; calls by dose curve; tested in HEK293 cells
# HCV inhibitor – HCV inhibition. Huh7.5.1 HCVcc-Cre infection, luciferase reporter, 44 h. Potency, µM (top dose mostly 41.8 µM), usual class: inhibitors. 3.4% of 340,000 active
#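 Reporter virus HCVcc-Cre (~0.5 moi) infects cells exposed to compound; seeding density 1,000 cells/well with 4 h settling beforehand. Luminescence, 15 sec read, taken 44 h post-infection following a 15 min RT substrate incubation.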
# RE007 growth inh – less growth of the S. pombe RE007 Vpr strain. 0.21% of 360,000 active. Potency, µM (top dose mostly 92.2 µM), actives largely listed as inhibitors. S. pombe RE007 Vpr strain, BacTiter-Glo ATP luminescence, 24 h; active = well fitted falling curve with a large enough effect; inconclusive = small, poorly fitted or top-dose-only effect; inactive = no such curve, though single readings can be large or run the other way; note: nearly all actives have a fitted effect of over 50% in size
#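 Fission yeast RE007 carrying one integrated HIV-1 vpr copy, seeded at OD 0.01 in PMG+AL medium with 23 nL pinned compound. Grown 24 h at 30 degrees; viability read by BacTiter-Glo luminescence after 5 min.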
# Lassa entry inh – Lassa virus entry inhibition | Lassa virus pseudotype entry inhibition, cell reporter | Potency, µM (doses to about 37.9 µM), most hits filed as inhibitors | 1.2% of 300,000 active | AID 540256; calls by dose curve; tested in HEK293 cells; note: nearly all actives have a fitted effect of over 50% in size
# Numbers stand for hits; 0 = inactive; ? = inconclusive; - = no result shown; [ ] = another dose, or the depositor's remark. Most compounds without a hit are left out; they make up all but 7.2% or so of the library. Unless noted, calls come from the whole dose curve; as a rule, active = well fitted curve in the direction sought with a large enough effect; inconclusive = small, poorly fitted or top-dose-only effect, or another doubt; inactive = no such curve, though single readings can be large; an effect the other way counts as inactive or inconclusive.
SMILES,Sm TGR block,FMDV antiviral,MARV entry inh,HCV inhibitor,RE007 growth inh,Lassa entry inh
COc1ccccc1Cc1c(-c2ccco2)nc2c(C)cc(Br)cn12,-,14µM,-,-,?,-
Oc1ccc(NCc2cccc(OCc3ccc(F)cc3)c2)cc1,28µM,0,-,0,0,-
Clc1cccc(CN2CCN(Cc3ccco3)CC2)c1,0,0,0,0,0,?
CCNC(=S)N=Nc1c(O)[nH]c2ccc(C(C)C)cc12,0,0,0,?,0,3.55µM
Cc1cccc(C)c1N1C(=O)CC(N(O)c2ccccc2)C1=O (stereo unspecified),14.1µM,0,0,?,0,0
CCCCCCCn1ccc(=N)cc1,0,?,?,0.562µM,0,?
COc1cc2ncnc(NCc3ccc(C)o3)c2cc1OC,-,0,-,0,0,-
Cc1[nH]c(=O)[nH]c(=O)c1/C=N/NC(=O)CCNC(=O)OC(C)(C)C,0,0,-,0,0,-
O=C(CSc1nc(Nc2ccccc2)nc(N2CCOCC2)n1)Nc1ccc(Br)cc1F,0,0,-,?,0,-
Cc1ccc2[nH]c(=O)c3cc(C(=O)NC4CCC(C)CC4)sc3c2c1 (stereo unspecified),0,0,0,-,-,-
Oc1ccc(NCc2cccc(OCc3ccccc3)c2)cc1,13µM,0,-,0,0,-
COc1ccc(CCNC(=O)Cn2c(-c3nonc3N)nc3ccccc32)cc1OC,0,?,0,?,0,0
COc1ccc(CCNC(=O)C(=O)NCC2OCCN2S(=O)(=O)c2ccc(Cl)cc2)cc1OC (stereo unspecified),0,?,-,8.9µM,0,-
COc1ccc(OC)c(NC(=O)CSc2nc3n[nH]c(C)c3c(=N)n2-c2cccc(Cl)c2C)c1,0,?,18µM,?,0,0
Cc1cc(NC(=O)c2cnn3c(C(F)(F)F)cc(-c4ccccc4)nc23)no1,0,-,?,7.08µM,0,0
COc1ccc(C2CC(=O)c3cc(-c4nc(-c5cccc([N+](=O)[O-])c5)cs4)c(=O)n(-c4ccc(F)cc4)c3C2)cc1 (stereo unspecified),0,0,0,-,-,0
CC(NC1CCCCC1)C(O)C12CC3CC(CC(C3)C1)C2 (stereo unspecified),0,0,7.3µM,?,0,?
CCCC1=[N+](CC)CCn2c(C)ccc21,0,-,0,0,0,0
COc1ccc(NC(=O)/C=C/c2ccc(S(=O)(=O)N3CCOCC3)cc2)cc1,0,0,-,0,0,-
Cc1c([N+](=O)[O-])c(C(=O)N2CCCC2)nn1C,0,0,0,0,0,0
Cc1cc(C)c(C)c(S(=O)(=O)NCc2ccncc2)c1C,0,0,?,7.1µM,0,?
Cc1cccc(N=C2NN=C(c3ccccc3F)CS2)c1C,0,0,?,?,0,0
CCOc1ccc(CN2C(=O)c3ccccc3Sc3ccc(C(=O)N4CCN(C)CC4)cc32)cc1,0,0,0,-,-,0
Oc1c(C(c2ccccn2)N2CCC(Cc3ccccc3)CC2)cc(Cl)c2cccnc12 (stereo unspecified),3.5µM,22µM,?,18µM,?,?
CC(=O)N(CC(=O)N(CC(=O)O)c1ccc(Cl)cc1)c1ccc(Cl)cc1,-,0,?,0,0,0
SMILES,Sm TGR block,FMDV antiviral,MARV entry inh,HCV inhibitor,RE007 growth inh,Lassa entry inh
Clc1ccc(CN2CCCCCC2)cc1,0,0,0,0,0,0
Cc1cc(S(=O)(=O)NCC(c2ccco2)S(=O)(=O)c2ccccc2)ccc1F (stereo unspecified),?,0,-,-,-,0
CCn1ccnc1CN1CCCC(C(=O)c2ccc3cc(OC)ccc3c2)C1 (stereo unspecified),0,?,?,10µM,0,?
NC(=O)c1nsc(C(=O)N(c2ccccc2F)C(C(=O)NCc2ccccc2)c2ccc(O)cc2)c1N (stereo unspecified),0,?,0,?,0,-
Cc1cc(=O)n2[nH]c(-c3ccccc3)cc2n1,0,0,0,0,0,0
Cc1ccc(/C=C/C(=O)Nc2cccc3ncccc23)o1,8.91µM,-,0,?,0,0
COc1cc(C(=O)Nc2ccc(N(C)C)cc2)cc(OC)c1OC,0,0,0,?,0,0
